Source: PubChem
hNpr1 antagonist = Natriuretic polypeptide receptor (hNpr1) antagonism - Primary qHTS; 1.6% of 76,000 active; HEK293 hNpr1 GloSensor cGMP, ANP-stimulated luminescence; Atrial natriuretic peptide receptor 1 (Homo sapiens), P16066; AID 1347048, 2019; Potency, µM (highest dose often 46.3 µM), without a hit: at the highest dose activity change, negative = inhibition, hits mostly inhibitors; calls by dose curve; note: % is set by controls: 0 for no effect and ±100 for the full control effect; nearly all actives have a fitted effect of over 60% in size
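Compound pre-incubated 30 min at room temperature on GloSensor-loaded HEK293 cells stably carrying hNpr1 and the pGS-40F cGMP biosensor. Stimulation uses hNppA at 0.1 nM final; luminescence is taken at baseline and 20 min post-agonist.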
FLuc inh = Firefly luciferase inhibition profiling of diverse chemical library using quantitative high-throughput screening. Luciferin 4-monooxygenase (Photinus pyralis), P08659. purified P. pyralis luciferase, luminescence, biochemical. Potency, µM (series often up to 115 µM), most hits filed as inhibitors. 2.5% of 76,000 active. AID 1347043, 2019; note: % is set by controls: 0 for no effect and ±100 for the full control effect; nearly all actives have a fitted effect of over 65% in size
Target sequence (P08659 whole entry, looked up): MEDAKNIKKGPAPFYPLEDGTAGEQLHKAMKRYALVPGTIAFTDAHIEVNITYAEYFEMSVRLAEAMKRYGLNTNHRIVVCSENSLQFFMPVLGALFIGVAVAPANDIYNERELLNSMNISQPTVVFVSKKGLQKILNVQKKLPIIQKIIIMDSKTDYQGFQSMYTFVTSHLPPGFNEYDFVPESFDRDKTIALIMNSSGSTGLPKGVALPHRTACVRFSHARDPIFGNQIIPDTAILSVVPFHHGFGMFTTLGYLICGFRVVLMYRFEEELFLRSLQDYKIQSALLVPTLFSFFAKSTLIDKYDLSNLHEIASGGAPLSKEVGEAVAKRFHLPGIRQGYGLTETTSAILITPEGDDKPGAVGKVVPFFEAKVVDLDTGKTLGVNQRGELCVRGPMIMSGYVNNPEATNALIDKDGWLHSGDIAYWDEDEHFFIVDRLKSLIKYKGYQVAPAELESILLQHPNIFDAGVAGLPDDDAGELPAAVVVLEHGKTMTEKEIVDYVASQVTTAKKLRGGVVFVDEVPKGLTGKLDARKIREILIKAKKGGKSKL
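Luminescence read by CCD imager after adding enzyme (10nM final) to wells holding compound, titrated in qHTS. Substrates 10uM each D-luciferin and ATP; buffer 50mM Tris acetate pH 7.5, 10mM Mg acetate, Tween-20, BSA.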
3T3 cytotox = Cytotoxic Profiling in NIH 3T3 Cell Line of Diverse Libraries Using Quantitative High-Throughput Screening. NIH 3T3 viability, CellTiter-Glo ATP luminescence, 48-72 h. Potency, µM (doses to about 96.7 µM), inactives show at the top dose activity change, negative = cytotoxicity, hits mostly inhibitors. 4.3% of 94,000 active. AID 1345082, 2018; note: % is set by controls: 0 for no effect and ±100 for the full control effect; nearly all actives have a fitted effect of over 55% in size
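ATP-dependent luminescence (CellTiter-Glo) served as the viability signal for NIH 3T3 cells treated with compound for 48 or 72 hr at 37 °C.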
HEK cytotox = Cytotoxic Profiling in HEK 293 Cell Line of Diverse Libraries Using Quantitative High-Throughput Screening | 6.6% of 94,000 active | Potency, µM (doses to about 115 µM), for the others: at the top dose activity change, negative = cytotoxicity, actives largely listed as inhibitors | HEK 293 viability, ATP luminescence (CellTiter-Glo), 48-72 h; note: % is set by controls: 0 for no effect and ±100 for the full control effect; nearly all actives have a fitted effect of over 60% in size
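Read-out: CellTiter-Glo ATP luminescence. Cells: HEK 293, 250 cells/well. Exposure: 48 or 72 hr, 37 degree Celsius.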
GPT2 inhibitor = Primary qHTS assay for inhibitors of Glutamate pyruvate transaminase 2 (GPT2). Alanine aminotransferase 2 (Homo sapiens), Q8TD30. Recombinant GPT2, coupled pyruvate oxidase/HRP Amplex Red fluorescence. Potency, µM (doses to about 57.7 µM), for the others: top-dose activity change, negative = inhibition, usual class: inhibitors. 0.25% of 100,000 active. AID 1671188, 2021; note: % is set by controls: 0 for no effect and ±100 for the full control effect; nearly all actives have a fitted effect of over 60% in size
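Fluorescence of coupled pyruvate oxidase/HRP/Amplex Red system (50uM Amplex, 30 min, dark) reports pyruvate formed by GPT2. Enzyme reaction: 10ng/uL GPT2, 2mM L-alanine, 250uM a-KG, 30 min room temperature, pH 7.5; 50uM AOA control.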
Npr1 antag conf = Natriuretic polypeptide receptor (hNpr1) antagonism - Confirmation. shares compounds with hNpr1 antagonist. HEK293 hNpr1 cGMP GloSensor luminescence, ANP-stimulated. Potency, µM (series often up to 57.6 µM), without a hit: at the highest dose activity change, negative = inhibition, hits mostly inhibitors. 76% of 1,400 active. AID 1347044, 2019; calls by dose curve; note: nearly all actives have a fitted effect of over 70% in size
NPR2 antag = Natriuretic polypeptide receptor (hNpr2) antagonism - Subtype selectivity assay. shares compounds with hNpr1 antagonist. HEK293 hNpr2 GloSensor cGMP luminescence, CNP-stimulated. Potency, µM (titrated, usually from 57.6 µM), for the others: at the top dose activity change, negative = inhibition, hits mostly inhibitors. 67% of 1,400 active; calls by dose curve; note: nearly all actives have a fitted effect of over 70% in size
FLuc inh counter = Natriuretic polypeptide receptor (hNpr1) antagonism - Confirmation firefly luciferase (FLuc) inhibition counterscreen. shares compounds with hNpr1 antagonist. 0.7% of 1,400 active. purified FLuc enzyme, luminescence, Km substrate. Potency, µM (top dose mostly 57.6 µM), for the others: at the highest dose activity change, negative = inhibition, most hits filed as inhibitors; note: 0% is about no effect
GloSensor ctrl = Natriuretic polypeptide receptor (hNpr1) antagonism - Counterscreen GloSensor control cell line; HEK293 GloSensor cGMP, SNP-stimulated, luminescence; 69% of 1,400 active; Potency, µM (highest dose often 57.6 µM), for the others: at the top dose activity change, negative = inhibition, usual class: inhibitors; shares compounds with hNpr1 antagonist; calls by dose curve; note: % is set by controls: 0 for no effect and ±100 for the full control effect; nearly all actives have a fitted effect of over 70% in size
An asterisk follows results filed as active; i = inactive; ? = inconclusive; . = not tested or not shown; [ ] = remark or other dose. In the library only some 10% were active in any assay of this set; here they are far more common. Unless noted, calls come from the whole dose curve; as a rule, active = well fitted curve in the direction sought with a large enough effect; inconclusive = small, poorly fitted or top-dose-only effect, or another doubt; inactive = no such curve, though single readings can be large; an effect the other way counts as inactive or inconclusive. Potency is the fitted concentration of half-maximal effect.

SMILES	hNpr1 antagonist	FLuc inh	3T3 cytotox	HEK cytotox	GPT2 inhibitor	Npr1 antag conf	NPR2 antag	FLuc inh counter	GloSensor ctrl
COc1cc(Cl)ccc1C(=O)N1CCN(c2cc(-c3cccs3)[nH]n2)CC1	11.2µM*	i	?	25.1µM*	i	19.3µM*	19.3µM*	1.9%	17.2µM*
CC(C)N1CC2CCC(C1)N2Cc1cccc(-c2ccsc2)c1	.	.	?	?	i	.	.	.	.
O=C(NCCCc1ccccc1)c1cc(-c2cc(Cl)cc(Cl)c2)c2cccn2n1	.	.	?	?	-11.5%	.	.	.	.
Cc1cccc(CC(=O)N2CCCN(c3cc(-c4ccc(Br)cc4)[nH]n3)CC2)c1	?	i	31.6µM*	?	?	?	24.3µM*	3.2%	24.3µM*
O=C(Cc1ccc(Br)cc1)N1CCCN(c2cc(-c3ccc(F)cc3)[nH]n2)CC1	?	i	?	?	?	?	?	1.8%	27.3µM*
Cc1ccc(NC(=O)c2ccc3nc(-c4cccc(C)n4)oc3c2)cc1	.	.	-12.3%[138 µM]	?	2.3%[88.5 µM]	.	.	.	.
COc1cc(F)cc(-c2cnc3[nH]cc(CC(=O)NCc4cccnc4)c3c2)c1	28.2µM*	i	?	?	i	31.4µM*	31.4µM*	?	31.4µM*
CC(C)(C)OC(=O)N1CC(NCc2ccc(-c3ccc(OC(F)(F)F)cc3)cc2)C1	.	.	?	?	-25.8%	21.7µM*	21.7µM*	-2.2%	17.2µM*
Nc1nc(NCc2ccc(Cl)cc2Cl)cc(C2CC(O)C2)n1 (stereo unspecified)	7.08µM*	i	?	?	i	10.9µM*	19.3µM*	3.8%	9.68µM*
O=C(c1cc(F)ccc1F)N1CC(Oc2ccc(-c3nc(-c4ccccc4)no3)cc2)C1	?	?	-10.6%	?	i	.	.	.	.
COc1cccc(CCC(=O)N2CCC(Cc3nc(-c4ccc(F)cc4)no3)CC2)c1	11.2µM*	i	?	?	i	13.7µM*	17.2µM*	3.1%	10.9µM*
COc1cccc(-c2cccc(C(=O)N3CCN([S+](=O)([O-])c4cccs4)CC3)c2)c1	.	.	?	?	i	.	.	.	.
CCNC(=O)N1CCC(Cc2ccc(C(=O)NCCc3c[nH]c4ccccc34)cc2)CC1	14.1µM*	i	17.8µM*	25.1µM*	-18.7%	24.3µM*	24.3µM*	-11.7%	27.3µM*
Cc1ccc2nc(C3CCN(Cc4ccccc4)CC3)[nH]c(=O)c2c1	2.9%	i	3.0%	-7.4%	0.5%	.	.	.	.
CC(=O)N1CCN(C(=O)C2CCN(c3nccc(Nc4ccc(C)cc4)n3)CC2)CC1	.	.	-20.7%	-14.9%	i	.	.	.	.
O=C(NC1CC1)c1ccc2oc(-c3ccncc3)nc2c1	.	.	?	?	-2.8%[88.5 µM]	.	.	.	.
O=C1NC2(CCN(Cc3ccc(OC(F)(F)F)cc3)C2)OCc2ccccc21 (stereo unspecified)	?	i	-18.2%	79.4µM*	-17.8%	21.7µM*	21.7µM*	1.7%	17.2µM*
COc1ccc(CN2CCCC23Cc2ccccc2N([S+](C)(=O)[O-])C3)cc1 (stereo unspecified)	.	.	-9.6%	?	-0.6%	.	.	.	.
COc1ccccc1N1CCN([C@@H]2[C@H](O)[C@H](CO)O[C@@H]2CN(Cc2ccc(F)cc2)Cc2ccc(F)cc2)CC1	?	i	31.6µM*	28.2µM*	1.6%	?	13.7µM*	0.2%	-23.7%
CC(C)c1nc(-c2ccc(OC3CCN(C(=O)c4cc(F)ccc4F)C3)cc2)no1 (stereo unspecified)	11.2µM*	i	?	20µM*	-14.6%	10.9µM*	13.7µM*	1.4%	10.9µM*
CCCc1nnc(C[C@@H]2C[C@@H](C(C)C)[C@H](CN3CCC(O)CC3)C=C2C)o1	2.7%[70.6 µM]	i	-1.4%[174 µM]	3.9%[172 µM]	i	.	.	.	.
O=C(Cc1c[nH]c2ncc(-c3ccccc3Oc3ccccc3)cc12)NCc1cccnc1	28.2µM*	i	?	?	-5.5%[88.5 µM]	22.2µM*	22.2µM*	-10.4%[86.2 µM]	19.8µM*
O=C(C1CCC1)N1CCC(OCc2ccccc2)C1 (stereo unspecified)	.	.	-2.2%	4.7%	0.9%	.	.	.	.
COc1ccc(C(=O)N2CCCC2c2nn(C)c(=O)n2Cc2ccccc2)cc1F (stereo unspecified)	.	.	3.2%	i	-15.5%	.	.	.	.
CC(C)(C)C(=O)N1CCCC(C(=O)N2CCC(c3nc4ncccc4[nH]3)CC2)C1 (stereo unspecified)	.	.	-18.7%	-6.6%	2.7%	.	.	.	.
CC(C)c1nc(-c2ccc(OC3CCN(C(=O)c4n[nH]c5ccccc45)C3)cc2)no1 (stereo unspecified)	15.8µM*	i	?	28.2µM*	0.1%	24.3µM*	24.3µM*	-0.1%	19.3µM*
CCCNc1cc(N2CCC(CCC(=O)NCc3cccc(OC)c3)CC2)ncn1	-19.7%	?	-1.4%	-15.4%	4.9%	.	.	.	.
c1ccc2ncc(CNC[C@H]3COCc4nc5ccccc5n43)cc2c1	20µM*	i	?	?	2.5%[88.5 µM]	31.4µM*	31.4µM*	0.7%[86.2 µM]	28µM*
